Measured values reported in PubChem BioAssay AID1159580 (chemical genetic matrix, 2015).
Where “and” joins values, the source holds several entries; their conditions need not be identical. Equal entries are not always repeated. In all, about 5,500 compounds went through this assay and about 2,000 (36%) were called active. Another 18% or so got no clear call; they are omitted. No stated cut-off is given here; in the data, active means normalized growth mostly below about 0.91 (no sharp cut-off); inconclusive means no clear call, values can overlap the other calls; inactive means mostly above about 0.92. This is one part of the list.

Experiment: chemical genetic growth profiling, strain panel (AID 1159580);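 further: tested at 20 µM; growth read once vehicle control cultures reached saturation at 30 °C; 1 = growth at the plate median or of vehicle wells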
Settings: S. cerevisiae deletion strains, growth OD

Measured: normalized growth

Cc1ccc2c(c1)CC[C@H]1CC(=O)CC[C@]21C
inactive: locus YAL013W, strain DEP1, stronger effect = lower value 1.01 | locus YAL021C, strain ccr4, stronger effect = lower value 0.991 | locus YAL026C, strain drs2, stronger effect = lower value 1.01 | locus YAL030W, strain snc1, stronger effect = lower value 1.01 | locus YBL061C, strain skt5, stronger effect = lower value 1 | locus YBR009C, strain hhf1, stronger effect = lower value 1 | locus YBR021W, strain FUR4, stronger effect = lower value 0.971 | locus YBR023C, strain chs3, stronger effect = lower value 0.998 | locus YBR171W, strain sec66, stronger effect = lower value 0.992 | locus YBR229C, strain ROT2, stronger effect = lower value 0.997 | locus YBR231C, strain swc5, stronger effect = lower value 1.01 | locus YBR279W, strain paf1, stronger effect = lower value 1.01 | locus YCL011C, strain gbp2, stronger effect = lower value 0.995 | locus YCL016C, strain dcc1, stronger effect = lower value 1.01 | locus YCL029C, strain bik1, stronger effect = lower value 0.991 | locus YCL069W, strain vba3, stronger effect = lower value 0.995 | locus YCR088W, strain abp1, stronger effect = lower value 0.998 | locus YDL005C, strain med2, stronger effect = lower value 1.01 | locus YDL035C, strain GPR1, stronger effect = lower value 0.973 | locus YDL040C, strain nat1, stronger effect = lower value 1 | locus YDL074C, strain BRE1, stronger effect = lower value 0.971 | locus YDL101C, strain DUN1, stronger effect = lower value 1.01 | locus YDL134C, strain PPH21, stronger effect = lower value 1 | locus YDL185W, strain tfp1, stronger effect = lower value 0.983 | locus YDL192W, strain arf1, stronger effect = lower value 0.974 | locus YDR001C, strain nth1, stronger effect = lower value 0.998 | locus YDR069C, strain doa4, stronger effect = lower value 1.01 | locus YDR101C, strain arx1, stronger effect = lower value 0.97 | locus YDR137W, strain rgp1, stronger effect = lower value 0.956 | locus YDR150W, strain NUM1, stronger effect = lower value 1 | locus YDR159W, strain sac3, stronger effect = lower value 1.01 | locus YDR162C, strain NBP2, stronger effect = lower value 0.974 | locus YDR195W, strain ref2 1.05 | locus YDR297W, strain sur2, stronger effect = lower value 0.991 | locus YDR318W, strain mcm21, stronger effect = lower value 0.972 | locus YDR334W, strain swr1, stronger effect = lower value 1.01 | locus YDR335W, strain msn5, stronger effect = lower value 1 | locus YDR388W, stronger effect = lower value 0.979 | locus YDR392W, strain spt3, stronger effect = lower value 0.983 | locus YDR502C, strain sam2, stronger effect = lower value 0.968 | locus YEL003W, strain gim4, stronger effect = lower value 0.991 | locus YEL037C, strain rad23, stronger effect = lower value 1.01 | locus YEL061C, strain CIN8 (second series), stronger effect = lower value 0.993 | locus YEL061C, strain CIN8, stronger effect = lower value 1 | locus YER015W, strain faa2, stronger effect = lower value 1.01 | locus YER016W, strain bim1, stronger effect = lower value 1 | locus YER110C, stronger effect = lower value 0.966 | locus YER111C, strain swi4, stronger effect = lower value 0.991 | locus YER155C, strain BEM2 (second series), stronger effect = lower value 0.978 | locus YER155C, strain BEM2, stronger effect = lower value 0.997 | locus YER167W, strain BCK2, stronger effect = lower value 0.991 | locus YFR010W, strain ubp6, stronger effect = lower value 1.01 | locus YGL078C, strain dbp3, stronger effect = lower value 0.989 | locus YGL086W, strain mad1, stronger effect = lower value 0.981 | locus YGL167C, strain pmr1, stronger effect = lower value 0.998 | locus YGL173C, strain kem1, stronger effect = lower value 0.982 | locus YGL227W, strain vid30, stronger effect = lower value 1 | locus YGL240W, strain doc1, stronger effect = lower value 0.987 | locus YGL248W, strain PDE1, stronger effect = lower value 0.993 | locus YGL253W, strain hxk2, stronger effect = lower value 1 | locus YGR078C, strain PAC10, stronger effect = lower value 0.982 | locus YGR135W, strain pre9, stronger effect = lower value 0.959 | locus YGR229C, strain SMI1, stronger effect = lower value 1.01 | locus YGR252W, strain gcn5, stronger effect = lower value 0.881 | locus YHR013C, strain ard1, stronger effect = lower value 1.02 | locus YHR027C, strain rpn1, stronger effect = lower value 1.01 | locus YHR030C, strain SLT2, stronger effect = lower value 0.996 and 0.98 | locus YHR079C, strain IRE1 (second series), stronger effect = lower value 0.969 | locus YHR079C, strain IRE1, stronger effect = lower value 0.973 | locus YHR094C, strain hxt1, stronger effect = lower value 0.995 | locus YHR129C, strain ARP1, stronger effect = lower value 0.996 | locus YHR142W, strain chs7, stronger effect = lower value 0.985 | locus YHR200W, strain rpn10, stronger effect = lower value 0.979 | locus YIL066C, strain RNR3, stronger effect = lower value 0.993 | locus YIL073C, strain SPO22, stronger effect = lower value 0.965 | locus YIL125W, strain kgd1, stronger effect = lower value 0.999 | locus YIR030C, strain dcg1, stronger effect = lower value 0.974 | locus YJL092W, strain hpr5, stronger effect = lower value 1 | locus YJL095W, strain BCK1 (second series), stronger effect = lower value 1.01 | locus YJL095W, strain BCK1, stronger effect = lower value 0.967 and 0.983 | locus YJL115W, strain asf1, stronger effect = lower value 1.01 | locus YJL129C, strain trk1, stronger effect = lower value 1 | locus YJL134W, strain LCB3, stronger effect = lower value 0.997 | locus YJL154C, strain vps35, stronger effect = lower value 0.993 | locus YJL164C, strain tpk1, stronger effect = lower value 0.992 | locus YJL166W, strain qcr8, stronger effect = lower value 0.995 | locus YJL168C, strain set2, stronger effect = lower value 0.971 | locus YJL187C, strain SWE1 (second series), stronger effect = lower value 1.01 | locus YJR043C, strain POL32, stronger effect = lower value 0.967 | locus YJR066W, strain TOR1, stronger effect = lower value 0.897 | locus YJR075W, strain HOC1, stronger effect = lower value 1
